# Calls of active or inactive are those of the source. Unless noted, the rule behind the calls is not given here.
# Tests used:
# [1] = resazurin metabolic signal in HepG2 cells – cell-based, resazurin fluorescence, 24 h, PK04 Diversity Set, profiling panel (AID 1172); settings: HepG2 viability, higher = more signal
# [2] = budding yeast growth changes without added modifier – OD600, strain BY4716, 24 h, basal condition, primary screen (AID 1173); settings: S. cerevisiae BY4716 growth, OD600, 24 h; higher = more signal, called active from +8 up or from −8 down
# [3] = viability profiling in MM1S myeloma cells – cell-based, resazurin fluorescence, basal, 24 h, PK04 Diversity Set, profiling panel (AID 1174); settings: higher = more signal, called active from +8 up or from −8 down;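 note: MM1S multiple myeloma cell line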
# [4] = target: Dihydroorotate dehydrogenase (quinone), mitochondrial (Plasmodium falciparum (isolate 3D7)) (UniProt Q08210); assay: inhibition of P. falciparum DHODH – biochemical, C-terminal His tag, absorbance 600 nm, primary screen (AID 1175); settings: PfDHODH enzyme, DCIP absorbance 600 nm; higher = more signal, called active from +8 up or from −8 down;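 note: recombinant parasite enzyme with a five histidine tag at its C terminus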
# [5] = growth modulation of vineyard yeast isolate – strain RM11-1a, OD600, basal, 24 h, primary screen (AID 1177);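 note: cultures grown under basal conditions with no added stressor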; settings: S. cerevisiae RM11-1a growth, OD600, 24 h; higher = more signal, called active from +8 up or from −8 down
# [6] = growth of efflux-deficient E. coli DRC39 – strain DRC39, OD650, 24 h, E. coli filamentation inducers, primary screen (AID 1178);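 note: growth measured as culture turbidity by optical density at 650 nm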; settings: E. coli DRC39 acrAB, higher = more signal, called active from +8 up or from −8 down
# [7] = growth of efflux-deficient E. coli DRC39 – strain DRC39, OD650, 48 h, E. coli filamentation inducers, primary screen (AID 1179);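 note: screen aims at cell division blockers that make cells filament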; settings: E. coli DRC39 delta-acrAB growth, higher = more signal, called active from +8 up or from −8 down
# [8] = viability profiling in RPMI8226 myeloma cells – cell-based, resazurin fluorescence, basal, 24 h, PK04 Diversity Set, profiling panel (AID 1180); settings: higher = more signal;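 note: RPMI8826 multiple myeloma cell line at 5000 cells per well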
# [9] = target: E3 ubiquitin-protein ligase XIAP (Homo sapiens) (UniProt P98170); assay: small molecules binding XIAP protein – biophysical, small-molecule microarray, fluorescence 635 nm, primary screen (AID 1181); settings: higher = more signal;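 note: score merges 667 nm emission and signal to noise over triplicate slides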
# [10] = tested on: XIP peptide (Xip251-270) binding; assay: XIP fragment 251-270 binding compounds – biochemical, small-molecule microarray, fluorescence 635/667 nm, 0.1 µg/mL protein, primary screen (AID 1182); settings: fluorescent protein binding, 635 nm, higher = more signal, called active from +8 up or from −8 down
# [11] = tested on: XIP peptide (Xip251-270); assay: compounds binding XIP fragment 251-270 – biochemical, small-molecule microarray, fluorescence 635/667 nm, 0.5 µg/mL protein, primary screen (AID 1183); settings: fluorescence 635 nm, higher = more signal
# [12] = blood-stage malaria parasite viability loss – strain 3D7, DAPI fluorescence, 100 nL, primary screen (AID 1184);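 note: parasites grown inside human red blood cells in medium with human serum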; settings: P. falciparum 3D7 growth, 3 d, higher = more signal
# [13] = target: Homeobox protein Hox-A13 (Mus musculus) (UniProt Q62424); assay: disruptors of Hoxa13 oligonucleotide interaction – biochemical, fluorescence polarization, labeled oligonucleotide, primary screen (AID 1185); settings: Hoxa13:DNA binding, 15 min, higher = more signal, called active from +8 up or from −8 down
# [14] = blockers of DNA damage checkpoint Chk1 activation – imaging, HeLa, hydroxyurea, phospho-Chk1 antibody, percent positive cells, primary screen (AID 1186); settings: hydroxyurea-induced phospho-Chk1 immunofluorescence imaging, higher = more signal
# [15] = blockers of DNA damage checkpoint Chk1 activation – imaging, HeLa, hydroxyurea, phospho-Chk1 nuclear intensity, primary screen (AID 1187); settings: hydroxyurea-induced phospho-Chk1 immunofluorescence imaging, higher = more signal
# Sequence of Homeobox protein Hox-A13 (Mus musculus) (Q62424 whole entry, looked up): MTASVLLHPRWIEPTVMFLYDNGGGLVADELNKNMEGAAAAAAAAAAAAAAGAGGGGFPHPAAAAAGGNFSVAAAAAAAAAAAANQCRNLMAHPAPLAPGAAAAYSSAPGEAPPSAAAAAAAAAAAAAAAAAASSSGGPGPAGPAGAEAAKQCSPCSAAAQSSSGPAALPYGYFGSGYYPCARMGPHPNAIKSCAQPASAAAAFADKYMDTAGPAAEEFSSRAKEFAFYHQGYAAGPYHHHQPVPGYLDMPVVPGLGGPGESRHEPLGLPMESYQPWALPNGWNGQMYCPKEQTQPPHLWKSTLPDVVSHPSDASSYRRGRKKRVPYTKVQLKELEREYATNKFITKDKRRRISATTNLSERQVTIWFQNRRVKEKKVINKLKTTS
# Sequence of Dihydroorotate dehydrogenase (quinone), mitochondrial (Plasmodium falciparum (isolate 3D7)) (Q08210 whole entry, looked up): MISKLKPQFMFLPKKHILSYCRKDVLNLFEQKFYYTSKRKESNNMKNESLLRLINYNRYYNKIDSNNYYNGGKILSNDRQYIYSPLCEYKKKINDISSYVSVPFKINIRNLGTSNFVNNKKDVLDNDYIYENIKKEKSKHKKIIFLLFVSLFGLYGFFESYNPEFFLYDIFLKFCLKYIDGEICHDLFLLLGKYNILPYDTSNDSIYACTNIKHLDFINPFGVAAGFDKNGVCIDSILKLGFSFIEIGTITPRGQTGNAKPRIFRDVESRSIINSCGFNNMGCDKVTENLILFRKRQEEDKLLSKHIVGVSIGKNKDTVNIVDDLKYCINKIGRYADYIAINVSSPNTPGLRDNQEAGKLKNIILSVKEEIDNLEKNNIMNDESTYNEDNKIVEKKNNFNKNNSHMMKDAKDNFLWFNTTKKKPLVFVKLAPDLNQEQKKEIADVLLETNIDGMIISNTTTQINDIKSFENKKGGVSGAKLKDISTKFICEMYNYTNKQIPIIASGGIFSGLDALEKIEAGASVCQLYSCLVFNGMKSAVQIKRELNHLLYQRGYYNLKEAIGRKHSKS
# Sequence of E3 ubiquitin-protein ligase XIAP (Homo sapiens) (P98170 whole entry, looked up, the tested form may be a part): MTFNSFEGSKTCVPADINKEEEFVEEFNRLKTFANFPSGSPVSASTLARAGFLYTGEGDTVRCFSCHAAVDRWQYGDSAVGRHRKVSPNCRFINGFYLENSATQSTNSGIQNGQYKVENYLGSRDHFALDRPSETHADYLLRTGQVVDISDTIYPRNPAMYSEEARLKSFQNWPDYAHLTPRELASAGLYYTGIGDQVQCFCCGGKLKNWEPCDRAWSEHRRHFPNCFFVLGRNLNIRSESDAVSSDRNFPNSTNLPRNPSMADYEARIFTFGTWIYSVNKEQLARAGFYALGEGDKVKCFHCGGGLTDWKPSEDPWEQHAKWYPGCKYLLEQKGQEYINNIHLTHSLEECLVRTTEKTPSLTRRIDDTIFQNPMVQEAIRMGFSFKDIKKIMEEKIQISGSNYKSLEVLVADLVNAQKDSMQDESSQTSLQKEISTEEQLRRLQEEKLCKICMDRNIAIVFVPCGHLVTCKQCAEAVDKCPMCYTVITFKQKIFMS
Compound,z-score [1],z-score [2],z-score [3],composite z-score [4],z-score [5],z-score [6],z-score [7],z-score [8],composite z-score [9],composite z-score [10],composite z-score [11],z-score [12],z-score [13],z-score [14],z-score [15]
[N-]=[N+]=NCc1ccccc1C[C@]1(C(N)=O)N=C(c2ccc(OCCCO)cc2)O[C@H]1c1ccccc1CN=[N+]=[N-],-0.668,-3.26 (inactive),-1.04 (inactive),-2.42 (inactive),-3.31 (inactive),2.63 (inactive),0.258 (inactive),-1.46,0.0685,1.04 (inactive),-0.285,-2.29,1.67 (inactive),-0.442 (inactive),-0.427 (inactive)
C=CCOC(=O)[C@@H]1[C@H]2C(=O)O[C@H](c3ccccc3)[C@H](c3ccccc3)N2[C@H](c2ccc(OCCOC(=O)[C@H]3C[C@H]4C(=O)N5CCC[C@H]5C(=O)N4[C@H]3c3ccc(O)cc3)cc2)[C@@]12C(=O)Nc1ccccc12,-0.379,-0.117 (inactive),0.201 (inactive),0.0956 (inactive),0.256 (inactive),0.197 (inactive),-0.148 (inactive),1.03,-0.217,1.22 (inactive),0.804,-2.01,1.59 (inactive),0.458 (inactive),0.895 (inactive)
CO[C@H]1O[C@H](CO)[C@@H](OC(=O)Nc2ccc(Oc3ccccc3)cc2)[C@H](OC(=O)Nc2ccccc2-c2ccccc2)[C@H]1OC(=O)Nc1ccccc1-c1ccccc1,-2.96,1.94 (inactive),-3.97 (inactive),-0.326 (inactive),4.09 (inactive),0.275 (inactive),-0.534 (inactive),-2.5,0.344,1.57 (inactive),0.832,-2.09,0.193 (inactive),-0.0605 (inactive),0.413 (inactive)
C=C(COC)/C(=C/C[C@H](OC(C)=O)c1ccc(OCCO)cc1)c1cnc2ccccc2c1,0.807,-0.229 (inactive),1.03 (inactive),-2.82 (inactive),1.65 (inactive),1.2 (inactive),0.805 (inactive),1.03,-0.102,0.878 (inactive),0.0356,-3.08,-3.6 (inactive),-0.619 (inactive),-0.632 (inactive)
C=C(COC)/C(=C/C[C@@H](OC(C)=O)c1cccc(OCCO)c1)c1cc(C(=O)OC)ccc1OC,1.21,-1.57 (inactive),0.49 (inactive),-0.733 (inactive),-0.489 (inactive),2.1 (inactive),1.47 (inactive),0.938,0.155,-0.496 (inactive),-0.5,-2.56,-4.24 (inactive),-0.8 (inactive),-0.95 (inactive)
C=CC[C@]1(C(=O)NCC(O)CO)N=C(c2ccc(OCCCO)cc2)O[C@H]1c1ccccc1 (stereo not given in full),0.766,-1.49 (inactive),0.776 (inactive),-0.537 (inactive),-1.07 (inactive),1.44 (inactive),0.199 (inactive),1.01,-0.0102,0.654 (inactive),0.124,-0.851,-5.04 (inactive),-0.147 (inactive),-0.0911 (inactive)
C=CCNC(=O)[C@H]1[C@@H]2C(=O)O[C@@H](c3ccccc3)[C@@H](c3ccccc3)N2[C@@H](c2ccc(O)cc2)[C@]12C(=O)Nc1ccc(C#CCNC(N)=O)cc12,0.435,-0.558 (inactive),0.476 (inactive),-0.438 (inactive),-0.381 (inactive),0.574 (inactive),0.771 (inactive),0.917,0.0223,0.342 (inactive),0.0866,-0.491,-2.56 (inactive),0.191 (inactive),0.424 (inactive)
O=C1O[C@@H](c2ccccc2)[C@@H](c2ccccc2)N2[C@@H](c3ccc(O)cc3)[C@]3(C(=O)Nc4ccc(C#CC5(O)CCCCCC5)cc43)[C@@H](C(=O)Nc3nc4ccccc4s3)[C@H]12,0.527,-0.657 (inactive),1.19 (inactive),-0.067 (inactive),0.74 (inactive),0.597 (inactive),0.946 (inactive),0.88,-0.184,1.8 (inactive),0.756,-0.697,-0.586 (inactive),-0.44 (inactive),-0.169 (inactive)
C=CC[C@@]1(C(=O)N2CCOCC2)N=C(c2ccc(OCCCO)cc2)O[C@@H]1c1ccccc1,0.781,-1.69 (inactive),1.1 (inactive),0.702 (inactive),1.45 (inactive),0.788 (inactive),-0.0676 (inactive),1.02,-0.167,1.79 (inactive),-0.526,-1.74,-5.67 (inactive),-0.648 (inactive),-0.241 (inactive)
C=CCC(OC(C)=O)[C@@H]1[C@@H](N(Cc2ccc(-c3ccccc3)cc2)C(=O)c2ccc(C)cc2)c2cc(OCCCO)ccc2N1C(=O)c1ccc(-c2ccccc2)cc1 (stereo not given in full),2.15,-1.71 (inactive),1.55 (inactive),-1.08 (inactive),-3.45 (inactive),2.05 (inactive),1.27 (inactive),1.51,-0.467,-0.0684 (inactive),-0.322,-2.66,-1.35 (inactive),0.0807 (inactive),0.582 (inactive)
